In one assay the test system is CRL-7250. Nature of the assay: Cytotoxic Profiling of Annotated Libraries Using Quantitative High-Throughput Screening (AID 1296008). Further: nearly all actives have a fitted effect of over 60% in size. Further: potency means the concentration at half of the fitted maximal effect. To be noted: Five cell lines viability, CellTiter-Glo ATP luminescence, 48-72 h; max response: active compounds read low. The procedure, abridged:
(§1)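 Cytotoxicity was measured as CellTiter-Glo ATP luminescence, read after 10 min at room temperature. Compound treatment of the cells lasted 48 or 72 hr at 37 degrees Celsius in a qHTS format.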
On the technique in general: Cellular ATP, detected with luciferase, serves as a proxy for viable cell number.

Assay [1] has as its system HaCat. Described as above. The note with it: Five cell lines viability, CellTiter-Glo ATP luminescence, 48-72 h; max response: active compounds read low. The procedure, abridged: as §1
The subject of the next assay is MCC-13. Nature of the assay: qHTS assay to identify novel small-molecules to repurpose for Merkel cell carcinoma treatment (AID 1296009). Further: nearly all actives have a fitted effect of over 60% in size. Further: potency means the concentration at half of the fitted maximal effect. To be noted: MCC and control cell lines, CellTiter-Glo viability, 72 h; series mostly up to 46 µM. Summed up: (§2)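 Cell viability measured by CellTiter-Glo following 72 hr compound treatment at 37 degree celsius, with NPC and MIPE libraries tested in 8- and 11-point concentration series.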
For orientation: Quantitative high-throughput screening tests each substance at several concentrations.

For another assay, the system named is MCC-26. The assay is described as above. The note with it: MCC and control cell lines, CellTiter-Glo viability, 72 h; series mostly up to 46 µM. Summed up: as §2
For a further assay, the system named is MKL-1. The description is as above. To be noted: MCC and control cell lines, CellTiter-Glo viability, 72 h; series mostly up to 46 µM. The procedure, abridged:
as §2

Another assay relates to MKL-2. The assay is described as above. The note with it: MCC and control cell lines, CellTiter-Glo viability, 72 h; series mostly up to 46 µM. The procedure, abridged:
as §2

In the next assay the test system is UISO. The assay is described as above. The note with it: MCC and control cell lines, CellTiter-Glo viability, 72 h; series mostly up to 46 µM. Summed up:
as §2

Another assay has as its system WaGa. The assay is described as above. The note with it: MCC and control cell lines, CellTiter-Glo viability, 72 h; series mostly up to 46 µM. The procedure, abridged:
as §2

Another assay concerns C33A. Briefly: Primary qHTS to identify gynecologic anti-cancer compounds using libraries of approved drugs and bioactive compounds (AID 1345084). Further: nearly all actives have a fitted effect of over 55% in size. The note with it: Gynecologic cancer cell panel viability, ATPlite luminescence, 48 h; series mostly up to 57.5 µM. Summed up: (§3)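 48 h compound exposure at 37 C, 5% CO2; five-point qHTS. ATPlite luminescence readout of cell ATP.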

In another assay the test system is CAOV3. Described as above. To be noted: Gynecologic cancer cell panel viability, ATPlite luminescence, 48 h; series mostly up to 57.5 µM. Summed up: as §3
A further assay has as its system CASKI. The assay is described as above. To be noted: Gynecologic cancer cell panel viability, ATPlite luminescence, 48 h; series mostly up to 57.5 µM. Summed up: as §3
A further assay concerns KB-3-1. Nature of the assay: Cytotoxic Profiling of Annotated Libraries Using Quantitative High-Throughput Screening (AID 1296008). Further: nearly all actives have a fitted effect of over 60% in size. Further: potency means the concentration at half of the fitted maximal effect. To be noted: Five cell lines viability, CellTiter-Glo ATP luminescence, 48-72 h; max response: active compounds read low. Summed up: as §1
In assay [2] the test system is NIH3T3. The description is as above. To be noted: Five cell lines viability, CellTiter-Glo ATP luminescence, 48-72 h; max response: active compounds read low. The procedure, abridged: as §1
For assay [3], the system named is HACAT. Nature of the assay: qHTS assay to identify novel small-molecules to repurpose for Merkel cell carcinoma treatment (AID 1296009). Further: nearly all actives have a fitted effect of over 60% in size. Further: potency means the concentration at half of the fitted maximal effect. To be noted: MCC and control cell lines, CellTiter-Glo viability, 72 h; at 44.8 µM (top of the series) unless noted. The procedure, abridged:
as §2

Another assay deals with HEK293. Nature of the assay: Cytotoxic Profiling of Annotated Libraries Using Quantitative High-Throughput Screening (AID 1296008). Further: nearly all actives have a fitted effect of over 60% in size. Further: potency means the concentration at half of the fitted maximal effect. The note with it: Five cell lines viability, CellTiter-Glo ATP luminescence, 48-72 h; max response: active compounds read low. The procedure, abridged:
as §1

For assay [4], the system named is NIH3T3. Briefly: qHTS assay to identify novel small-molecules to repurpose for Merkel cell carcinoma treatment (AID 1296009). Further: nearly all actives have a fitted effect of over 60% in size. Further: potency means the concentration at half of the fitted maximal effect. To be noted: MCC and control cell lines, CellTiter-Glo viability, 72 h; at 44.8 µM (top of the series) unless noted. Summed up: as §2

Each structure is given as a SMILES string. Results filed as inconclusive are left out. Some structures have more than one record in an assay (separate samples or runs), and their calls can disagree. A number with no mark means an inactive call. Calls of active or inactive are those of the source. The call rests on the fitted dose curve; in most records, active means well fitted curve in the direction sought with a large enough effect; inconclusive means small, poorly fitted or top-dose-only effect, or another doubt; inactive means no such curve, though single readings can be large; an effect the other way counts as inactive or inconclusive.
On the % scale 0 is the no-effect control and ±100 the full control effect.

In the case of `CCS(=O)(=O)N1CC(CC#N)(n2cc(-c3ncnc4[nH]ccc34)cn2)C1`, the max response in the assay with CRL-7250 is -3.54%; in the assay with HaCat [1], -22.3%. The Potency in the assay on HaCat [1] was 5.17 µM (active). In addition, the Potency result in the assay on MCC-13, with MCC-26, in the assay with MKL-1, with MKL-2, in the assay on UISO and with WaGa was “inactive” throughout. For the same compound, the Potency result with C33A, in the assay with CAOV3 and in the assay with CASKI was “inactive” each time.

For `CC1(C)S[C@H]2[C@H](NC(=O)[C@@H](N)c3ccc(O)cc3)C(=O)N2[C@@H]1C(=O)O`, the compound was classed as inactive with CRL-7250, in the assay with HaCat [1], in the assay with KB-3-1 and in the assay on HACAT [3]. Besides, the max response with NIH3T3 [2] was 4.61%. For the same compound, the Potency result in the assay on MCC-13 and with UISO was “inactive” in each case. The Potency is 4.18 µM (active) in the assay on MKL-2 and 2.64 µM (active) with WaGa.

Take `COc1ccc(Cc2ccc(NC(N)=O)cc2)cc1-c1cccc(Cl)c1`: the max response was 2.51% in the assay with CRL-7250, -15.8% in the assay on HEK293, -9.2% with KB-3-1 and -1.6% with NIH3T3 [2]. Moreover, the Potency result in the assay with MCC-13, in the assay on MCC-26, with MKL-1, in the assay with MKL-2, in the assay on UISO and in the assay on WaGa was “inactive” in each case. In addition, the Potency result in the assay on C33A, in the assay on CAOV3 and in the assay on CASKI was “inactive” in each case.

Regarding `NC(=O)[C@@H](CCC(F)(F)F)N(Cc1ccc(-c2ncon2)cc1F)S(=O)(=O)c1ccc(Cl)cc1`, the max response was -21.3% in the assay on CRL-7250, -0.733% with HaCat [1] and -20.8% in the assay with KB-3-1. The Potency result in the assay on MCC-13, in the assay with MCC-26, with MKL-1, with MKL-2, in the assay on UISO and with WaGa was “inactive” each time.

Take `COC(=O)N[C@H](C(=O)N1CCC[C@@H]1c1ncc(-c2ccc(-c3ccc(-c4cnc([C@@H]5CCCN5C(=O)[C@@H](NC(=O)OC)C(C)C)[nH]4)cc3)cc2)[nH]1)C(C)C`: the compound was called inactive in the assay on CRL-7250, with HaCat [1] and with HACAT [3]. Besides, the max response with KB-3-1 was 1.64%; in the assay with NIH3T3 [2], 2.81%. The Potency result in the assay on MCC-13, in the assay with MCC-26, with MKL-1, in the assay with MKL-2, with UISO and in the assay with WaGa was “inactive” in each case.

Regarding `C[C@@H]1CCN(C(=O)CC#N)C[C@H]1N(C)c1ncnc2[nH]ccc12`, the figures for the max response with CRL-7250 and in the assay on KB-3-1 were -14.7% and -5.04%, respectively. The Potency with HaCat [1] is 8.33 µM (active). Moreover, the Potency result with MCC-13, in the assay on MCC-26, in the assay on MKL-1, in the assay with MKL-2, in the assay on UISO and in the assay with WaGa was “inactive” in each case.

Regarding `O=C1NC(=O)C(=Cc2ccc(-c3ccc(F)cc3)o2)S1`, the max response in the assay with CRL-7250 was -0.559%; in the assay on HaCat [1], -17.4%; in the assay on KB-3-1, -5.29%; in the assay with NIH3T3 [2], -13.2%. The Potency result with MCC-13, in the assay on MCC-26, with MKL-1, in the assay on MKL-2, with UISO and in the assay with WaGa was “inactive” in each case.

With `CN(C)CCC=C1c2ccccc2COc2ccc(CC(=O)O)cc21`, the compound was called inactive with CRL-7250, with HaCat [1], with KB-3-1, in the assay on HACAT [3] and in the assay on NIH3T3 [4]. The Potency entry in the assay on MCC-13, with MCC-26, with MKL-1, with MKL-2, in the assay with UISO and with WaGa was “inactive” in each case.

As to `O=c1c(-c2ccc(O)cc2)coc2cc(O[C@@H]3O[C@H](CO)[C@H](O)[C@H](O)[C@H]3O)ccc12`, the max response was -13.5% with CRL-7250, -4.86% with HaCat [1] and 1.51% in the assay with NIH3T3 [2]. The compound was classed as inactive in the assay with KB-3-1. For the same compound, the Potency result with MCC-13, in the assay with MCC-26, in the assay on MKL-1, in the assay with MKL-2, in the assay on UISO and in the assay with WaGa was “inactive” in each case.

As to `CC(C)C[C@H](CC(=O)O)C(=O)N[C@@H](Cc1c[nH]c2ccccc12)C(=O)N[C@@H](C)c1ccccc1`, the max response is -5.99% in the assay with CRL-7250, 3.15% in the assay on HaCat [1] and 5.47% in the assay on KB-3-1. In addition, the Potency entry in the assay with MCC-13, in the assay on MCC-26 and with UISO was “inactive” throughout. Besides, the Potency in the assay with MKL-1 is 4.69 µM (active); in the assay on WaGa, 3.32 µM (active).

In the case of `Cn1cc(C=C2C(=O)Nc3cccnc32)c2ccccc21`, the max response with CRL-7250 was -3.71%; in the assay with HaCat [1] it was -0.233%; with KB-3-1, 5.23%. For the same compound, the Potency result in the assay on MCC-13, in the assay with MKL-1, with MKL-2, with UISO and in the assay on WaGa was “inactive” each time.

For the compound `CCC(=O)NC[C@H](Cc1ccc(OCCc2nc(-c3ccccc3)oc2C)cc1)NC(C)=CC(=O)c1ccc(C(F)(F)F)cc1`, the max response with CRL-7250 is -13.2%. The call in the assay with KB-3-1 was inactive. Moreover, the Potency result in the assay with MCC-13 and in the assay with MCC-26 was “inactive” throughout. For the same compound, the values for the Potency in the assay on MKL-1 and in the assay with WaGa were 7.43 µM (active) and 4.69 µM (active), respectively.

Turning to `CO[C@H]1C[C@@H]2CC[C@@H](C)[C@@](O)(O2)C(=O)C(=O)N2CCCC[C@@H]2C(=O)O[C@H]([C@H](C)C[C@@H]2CC[C@H](OP(C)(C)=O)[C@H](OC)C2)CC(=O)[C@H](C)C=C(C)[C@@H](O)[C@@H](OC)C(=O)[C@H](C)C[C@H](C)C=CC=CC=C1C`, the max response in the assay on CRL-7250 is -18.4%; in the assay on NIH3T3 [2], 4.15%. For the same compound, the compound was classed as inactive in the assay with HaCat [1] and with HACAT [3]. Further, the Potency result in the assay with MCC-13, in the assay with MCC-26, with MKL-2 and with UISO was “inactive” each time. Also, the Potency in the assay on WaGa was 23.5 µM (active).

As for `CC=CC[C@@H](C)C(=O)[C@H]1C(=O)N[C@@H](C(C)C)C(=O)N(C)CC(=O)N(C)[C@@H](CC(C)C)C(=O)N[C@@H](C(C)C)C(=O)N(C)[C@@H](CC(C)C)C(=O)N[C@@H](C)C(=O)N[C@H](C)C(=O)N(C)[C@@H](CC(C)C)C(=O)N(C)[C@@H](CC(C)C)C(=O)N(C)[C@@H](C(C)C)C(=O)N1C`, the max response with CRL-7250 is -6.35%; in the assay on HaCat [1], -21.7%; in the assay with KB-3-1, -1.28%. Further, the Potency entry with MCC-13, in the assay on MKL-1, in the assay with MKL-2, in the assay on UISO and in the assay on WaGa was “inactive” each time.

For `CO[C@H]1C=CC=C(C)C(=O)NC2=CC(=O)C(NCCN(C)C)=C(C[C@@H](C)C[C@H](OC)[C@@H](O)[C@@H](C)C=C(C)[C@@H]1OC(N)=O)C2=O`, the Potency in the assay on CRL-7250 is 0.0526 µM (active); with HaCat [1], 0.0332 µM (active); with KB-3-1 it was 0.0372 µM (active); in the assay with MCC-13 it was 4.69 µM (active); with MKL-1 it was 1.05 µM (active); in the assay with MKL-2, 14.8 µM (active). Besides, the Potency in the assay with UISO was 0.296 µM (active).
